{"source": "PubChem BioAssay (NCATS)", "note": "Results filed as inconclusive are left out. Values without a mark were called inactive. Calls of active or inactive are those of the source. The call rests on the fitted dose curve; in most records, active means well fitted cell-killing curve with a large enough effect; inconclusive means small, poorly fitted or top-dose-only effect; inactive means no such curve, though single readings can be large or run the other way. Potency means the concentration at half of the fitted maximal effect."}
{"test": "qHTS of pediatric cancer cell lines to identify multiple opportunities for drug repurposing: Primary screen for Rh41 cells (AID 1347108); further: nearly all actives have a fitted effect of over 70% in size;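 on activity change, negative = cytotoxic: luminescence drop marks cytotoxic hits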", "settings": "Rh41 rhabdomyosarcoma viability, CellTiter-Glo luminescence, 48 h; series mostly up to 46 µM; activity change, negative = cytotoxic: at the top concentration", "in_short": "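CRCs from 8- or 11-point titrations (lowest final 0.59 nM NPC, 0.78 nM MIPE). Cell viability: CellTiter-Glo after 48 h incubation, 15 min room-temperature development, luminescence imaging.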", "units": {"activity change, negative = cytotoxic": "%"}}
{"smiles": "COc1cccc(OC)c1-c1cc(C(=O)NC2(C(=O)O)C3CC4CC(C3)CC2C4)nn1-c1ccnc2cc(Cl)ccc12", "note": "(stereo not drawn)", "activity change, negative = cytotoxic": 21.6}
{"smiles": "CCN(CC)CCCCNc1nc2cc(Cl)c(Cl)cc2nc1-c1ccc(-c2cccs2)s1", "Potency": "23.5 µM (active)"}
{"smiles": "CC[C@H](C)C(=O)O[C@H]1C[C@H](O)C=C2C=C[C@H](C)[C@H](CC[C@@H](O)C[C@@H](O)CC(=O)O)[C@H]21", "activity change, negative = cytotoxic": 7.68}
{"smiles": "CN1CCC(COc2cnc(-c3cccc(Cn4nc(-c5cccc(C#N)c5)ccc4=O)c3)nc2)CC1", "Potency": "3.72 µM (active)"}
{"smiles": "CC(C)(CO)[C@@H](O)C(=O)NCCC(=O)O", "activity change, negative = cytotoxic": 7.65}
{"smiles": "COc1ccc2nc3cc(Cl)ccc3c(Nc3cc(CN4CCCC4)c(O)c(CN4CCCC4)c3)c2n1", "activity change, negative = cytotoxic": 23.1}
{"smiles": "C[C@@H](O)[C@H]1C(=O)N2C(C(=O)OCOC(=O)C(C)(C)C)=C(SC3CN(C4=NCCS4)C3)[C@H](C)[C@H]12", "activity change, negative = cytotoxic": 16.5}
{"smiles": "CN1CCc2c(n(Cc3ccc(C(=O)NO)cc3)c3ccccc23)C1", "Potency": "11.8 µM (active)"}
{"smiles": "CC[C@H]1OC(=O)[C@H](C)[C@@H](O[C@H]2C[C@@](C)(OC)[C@@H](O)[C@H](C)O2)[C@H](C)[C@@H](O[C@@H]2O[C@H](C)C[C@H](N(C)C)[C@H]2O)[C@](C)(O)C[C@H](C)C(=NOCOCCOC)[C@H](C)[C@@H](O)[C@]1(C)O", "activity change, negative = cytotoxic": -6.04}
{"smiles": "CCCCN(CCCC)CC(O)c1cc(Cl)cc2c1-c1ccc(Cl)cc1C2=Cc1ccc(Cl)cc1", "note": "(stereo not drawn)", "activity change, negative = cytotoxic": 27.5}
{"smiles": "CC1(C)[C@H]2CC[C@]3(C)[C@@H](C(=O)C=C4[C@@H]5C[C@@](C)(C(=O)O)CC[C@]5(C)CC[C@]43C)[C@@]2(C)CC[C@@H]1O", "activity change, negative = cytotoxic": 7.1}
{"smiles": "Cc1ccc(NC(=O)c2ccc(CN3CCN(C)CC3)cc2)cc1Nc1nc(-c2cccnc2)cs1", "activity change, negative = cytotoxic": -9.49}
{"smiles": "NC[C@H]1O[C@H](O[C@@H]2[C@@H](O)[C@@H](O[C@H]3O[C@H](CO)[C@@H](O)[C@H](N)[C@@H]3O)[C@H](N)C[C@@H]2N)[C@H](O)[C@@H](O)[C@H]1O", "activity change, negative = cytotoxic": 25}
{"smiles": "CN[C@@H]1[C@@H](O)[C@@H](O[C@@H]2[C@@H](O)[C@H](O[C@H]3O[C@H](CN)[C@@H](O)[C@H](O)[C@@H]3O)[C@@H](N)C[C@@H]2NC(=O)[C@@H](O)CN)OC[C@]1(C)O", "activity change, negative = cytotoxic": 26.4}
{"smiles": "O=C(O)C1=CC(O)C(O)[C@H](O)C1", "note": "(stereo partly drawn)", "activity change, negative = cytotoxic": 19.9}
{"smiles": "COc1nccc(-c2c(-c3ccc(F)cc3)ncn2C2CCC(O)CC2)n1", "note": "(stereo not drawn)", "activity change, negative = cytotoxic": -4.67}
{"smiles": "c1ccc(-c2oc3ncnc(NC[C@@H]4CCCO4)c3c2-c2ccccc2)cc1", "Potency": "18.7 µM (active)"}
{"smiles": "CN(C)N=Nc1nc[nH]c1C(N)=O", "activity change, negative = cytotoxic": -11.2}
{"smiles": "Cc1ccc2c(c1)c1c(n2CCc2ccc(C)nc2)CCN(C)C1", "activity change, negative = cytotoxic": 21.7}
{"smiles": "O=C1C(CCC(O)c2ccc(F)cc2)C(c2ccc(O)cc2)N1c1ccc(F)cc1", "note": "(stereo not drawn)", "activity change, negative = cytotoxic": 11.6}
{"smiles": "O=C(O)C1=CO[C@@H](O[C@@H]2O[C@H](CO)[C@H](O)[C@H](O)[C@H]2O)[C@@H]2C(CO)=CC[C@H]12", "activity change, negative = cytotoxic": 8.62}
{"smiles": "CC1(C)C(N(O)C(=O)Nc2ccc(Cl)cc2)N(c2ccc(Cl)cc2)C(=O)N1CC(=O)NN=CC=Cc1ccc([N+](=O)[O-])o1", "note": "(stereo not drawn)", "Potency": "14.8 µM (active)"}
{"smiles": "CCOC(=O)[C@@H](N)CCC(=O)N[C@@H](CSCc1ccccc1)C(=O)N[C@@H](C(=O)OCC)c1ccccc1", "activity change, negative = cytotoxic": 7.31}
{"smiles": "CC(=O)NCCC(=O)N[C@@H](CCC(N)=O)C(=O)N[C@@H](CO)C(=O)N[C@@H](CCC(N)=O)C(=O)N[C@@H](CCC(N)=O)C(=O)N[C@H](C(=O)N[C@@H](Cc1ccccc1)C(=O)N[C@]1(C)CCCCCCC=CCCC[C@@](C)(C(=O)N[C@@H](CCC(N)=O)C(=O)N[C@@H](CC(N)=O)C(N)=O)NC(=O)[C@H](CC(C)C)NC(=O)[C@H](CC(C)C)NC(=O)[C@@H](CCCNC(=N)N)NC(=O)[C@H](Cc2c[nH]c3ccccc23)NC(=O)[C@H](CC(C)C)NC(=O)[C@H](CC(N)=O)NC1=O)[C@H](C)O", "Potency": "18.7 µM (active)"}
{"smiles": "CNC(=O)c1c(-c2ccc(F)cc2)oc2cc(N(CCO)S(C)(=O)=O)c(C3CC3)cc12", "Potency": "18.7 µM (active)"}
{"smiles": "O=C(Nc1ncc(SCCN2CCCC2)s1)[C@]1(c2ccc(S(=O)(=O)C3CC3)cc2)C[C@@H]1C1CCCCC1", "Potency": "18.7 µM (active)"}
{"smiles": "CCN1CCC(n2cc(CNc3cc(Cl)c4ncc(C#N)c(Nc5ccc(F)c(Cl)c5)c4c3)nn2)CC1", "Potency": "14.8 µM (active)"}
{"smiles": "Cc1nc2c([nH]1)CCN(C(=O)c1ccc(NC(=O)c3ccccc3-c3ccccc3)cc1)c1ccccc1-2", "activity change, negative = cytotoxic": 7.68}
